aSyn rescue: qHTS of alpha-syn Inhibitors; Yeast expressing alpha-synuclein, growth rescue, BacTiter-Glo, 24 h; Potency, µM (highest dose often 46.1 µM), for inactives: top-dose growth rescue (activation), actives largely listed as activators; actives 0.14% (n = 370,000); note: % of control where 0% means no effect; nearly all actives have a fitted effect of over 65% in size
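Readout is rescue of growth in alpha-synuclein-expressing yeast, so inhibitors of toxicity appear as activators. Growth after 24 hr at 30 deg C in galactose medium is quantified by luminescence.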
Mito fusion yeast: qHTS Assay for Small Molecule Inhibitors of Mitochondrial Division or Activators of Mitochondrial Fusion. S. cerevisiae fusion-defective mutant growth rescue, CellTiterGlo 48 h. AID 485298, 2010. Potency, µM (highest dose often 46.1 µM), for inactives: at the top dose growth rescue (activation), actives largely listed as activators. actives 0.23% (n = 320,000); note: % of control where 0% means no effect; nearly all actives have a fitted effect of over 45% in size
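Luminescent cell viability in 1536-well qHTS format served as the measure of rescued growth in ts fusion-mutant S. cerevisiae cultured on non-fermentable YPEG for 48 hours at 37C.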
FUS suppressor: qHTS for Suppressors of FUS Proteinopathy: Primary screen using FUS-linked yeast assay; S. cerevisiae FUS-expressing, growth rescue, OD600, 24 h; Potency, µM (titrated, usually from 76.6 µM), most hits filed as activators; actives 0.24% (n = 390,000); AID 1347120, 2019;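 note: plate controls were DMSO vehicle for no effect and reference control for full effect; nearly all actives have a fitted effect of over 55% in size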
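S. cerevisiae expressing FUS from galactose induction served as the toxicity model. Growth after 24hr at 30C, read as absorbance at 600 nm, indicates suppression of toxicity; compounds dosed at several concentrations.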
TDP-43 yeast inh: qHTS of TDP-43 Inhibitors | TDP-43 expressing yeast growth rescue, BacTiter-Glo, 24 h | Potency, µM (titrated, usually from 46.1 µM), for the others: at the highest dose growth rescue (activation), usual class: activators | actives 1.8% (n = 410,000) | AID 652104, 2013; note: % of control where 0% means no effect; nearly all actives have a fitted effect of over 50% in size
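Luminescence from BacTiter-Glo reports growth of TDP-43-expressing yeast after 24 hr at 30 deg C with compound. Cells were raffinose-pregrown to mid-log, then seeded in galactose medium at OD600=0.02.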
Abeta rescue: qHTS for compounds that reverse cellular toxicity of Amyloid beta (A-beta) peptide in yeast: Primary Screen. yeast expressing A-beta42, growth rescue, OD600, 48 h; response scale: 0% DMSO, 100% iron-clioquinol control. Potency, µM (highest dose often 46.1 µM), actives largely listed as activators. actives 0.063% (n = 410,000). AID 1347071, 2019; note: nearly all actives have a fitted effect of over 55% in size
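Yeast growth medium received pinned compounds, then yeast cells expressing toxic A-beta were added; plates incubated at 30 C for 48 hr. Growth read as absorbance at 600 nm, normalized to DMSO and equimolar FeCl3 plus clioquinol controls.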
AT treatment: qHTS Assay for Identifying a Potential Treatment of Ataxia-Telangiectasia; F2112 A-T fibroblasts, KAP-1 phosphorylation AlphaLISA; neocarzinostatin DNA damage 30 min before lysis; actives 0.19% (n = 320,000); Potency, µM (series often up to 57.5 µM), for the others: top-dose activation, hits mostly activators; note: % of control where 0% means no effect; nearly all actives have a fitted effect of over 45% in size
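ATM-like activity read as KAP-1 phosphorylation via AlphaLISA donor/acceptor antibody pairs after lysis and 6 hr at 25C. Cells were ATM-null patient fibroblasts (F2112, hTERT), dosed 60 min, then exposed to the DSB inducer NCS for 30 min.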
Active calls of the source: *; i = inactive; ? = inconclusive; . = no result given; ! = a repeat was not active; [ ] = another dose, or the depositor's remark. An excerpt weighted towards active compounds, which were near 2.4% of everything screened. Calls come from the whole dose curve; as a rule, active = well fitted curve in the direction sought with a large enough effect; inconclusive = small, poorly fitted or top-dose-only effect, or another doubt; inactive = no such curve, though single readings can be large; an effect the other way counts as inactive or inconclusive. Potency is the fitted concentration of half-maximal effect.

SMILES	aSyn rescue	Mito fusion yeast	FUS suppressor	TDP-43 yeast inh	Abeta rescue	AT treatment
O=C(NCCCNC(=O)c1c(F)cccc1F)c1c(F)cccc1F	-6%	2%	i	-10%	i	-9%
COc1cc(F)ccc1-c1cc(C(=O)NCc2cccs2)[nH]n1	6%	.	i	23%	i	.
CC(C)CC(NC(=O)C1CCC(C)CC1)C(=O)OCC(=O)c1ccc(Cl)cc1 (stereo not drawn)	.	.	?	-16%	i	.
CN(C)CCCN(CCCN(C)C)C(=S)Nc1ccc(S(=O)(=O)N2CCOCC2)cc1	4%	0%	i	8%	i	18µM*
CCOC(=O)N1CCN(C(=O)C2CCN(S(=O)(=O)c3cc(Cl)ccc3Cl)CC2)CC1	15%	13%	?	11µM*	i	3%
COc1cccc(CNc2nc3c(-c4cccc(C)c4)nnn3c3ccccc23)c1	.	.	i	11%	i	.
Oc1cccc(C=NN=C2c3ccccc3-c3ccccc32)c1	-28%	.	.	28µM*	i	.
N#CCCCSc1nnnn1-c1cccc(Cl)c1	3%	4%	i	22µM*	i	10%
Cc1c(Br)c([N+](=O)[O-])nn1CC(=O)c1ccccc1	-3%	-3%	i	8%	i	2%
Cc1ccc(C)c(OCC(=O)NC2CCCCCC2)c1	11%	9%	i	11µM*	i	11%
O=S(=O)(NCCc1csc(-c2ccc(F)cc2)n1)c1ccc(Cl)cc1	.	.	i	11µM*	6.3µM*	.
Cc1nnc(SCc2ccccc2Cl)c2cc3occc3n12	.	.	?	35µM*	i	.
CCCCN=Cc1sc2ccc(OCC)cc2c1O	5%	0%	i	16µM*	i	4%
Cc1cc2n(n1)C(c1ccc3c(c1)OCO3)Nc1c(C)cccc1-2 (stereo not drawn)	.	20%	i	-15%	i	4%
COc1ccc(S(=O)(=O)c2c(Nc3ccc(C)cc3)sc(C(=O)c3ccc4c(c3)OCO4)c2N)cc1	.	.	i	14%	i	.
COCCCNC(=O)C[C@H]1C[C@@]2(C(=O)OC)C(=C[C@H](C(C)C)O[C@@H]2C2CC2)N(CCc2ccc(OC)c(OC)c2)C1=O	.	.	i	.	.	.
O=C(CCl)N(c1ccccc1)c1ccccc1	12%	-8%	i	18µM*	i	0%
Cc1ccc(Cl)cc1-n1c(CCC(=O)O)ccc1-c1cccs1	.	.	i	13µM*	i	.
O=C1C(NS(=O)(=O)c2cccs2)=C(N2CCOCC2)C(=O)c2ccccc21	3%	-13%	i	-10%	i	7.1µM*
Cc1ccc(O)c(-c2cc(C(F)(F)F)[nH]n2)c1	3%	-9%	i	18µM*	?	7%
Cn1c2ccccc2c(=O)c2ccc(C#Cc3ccc(N)cc3)cc21	14%	7%	?	11µM*	i	20%
COc1ccc(F)cc1-c1cc(C(=O)NCc2cccc(Cl)c2)[nH]n1	24%	.	i	14µM*	i	.
Clc1ccc(CN2CC[C@H]3C=CCc4cccc(c43)C2)cc1	0%	11%	i	0%	i	35µM*
CC(=O)N1CCN(C2=NC(=O)C(=C3CCCCC3)S2)CC1	-7%	-5%	i	-16%	i	1%
Cc1sc2ncn(CC(=O)N3CCN(c4ccccc4F)CC3)c(=O)c2c1S(=O)(=O)N1CCN(c2ncccn2)CC1	.	.	i	16%	i	.
SMILES	aSyn rescue	Mito fusion yeast	FUS suppressor	TDP-43 yeast inh	Abeta rescue	AT treatment
O=C(CSc1nc2ccccc2[nH]1)NN=Cc1c(F)cccc1Cl	.	.	i	.	.	.
COc1cc(OC)c2c(=O)cc(-c3ccccc3)oc2c1	-8%	-1%	i	35µM*	i	-16%
Cc1cccc(CSCCNC(=S)Nc2ccccc2)c1	-3%	16%	.	16µM*	i	1%
Cc1cc(C)c2c(-n3cccc3)c(C(=O)NCCCN3CCCCC3)sc2n1	.	.	i	12%	i	.
O=C(Nc1cccc(C(F)(F)F)c1)c1csc(-c2ccncc2)n1	-4%	3%	i	-8%	i	2%
CCC[C@H]1[C@@H](O)CC[C@@]23CCCN2C(=O)CCC[C@@H]13	.	.	i	.	.	.
Cc1ccc(S(=O)(=O)NCCc2sc3nc(-c4ccccc4)nn3c2C)cc1C	.	.	i	13µM*	?	.
COc1ccc(-c2nc3cc(C(C)C)ccc3o2)cc1NC(=O)COc1ccc(C)cc1C	.	.	i	23%	i	.
CCN(CC)c1ccc(/C=C/c2ccc3ccccc3n2)cc1	-67%	.	.	.	.	.
O=C(Cn1nnc(-c2ccccc2F)n1)Nc1ccc(F)cc1F	.	.	i	.	.	.
CC1=C(C(=O)OC2CCCCCC2)C(c2c(F)cccc2Cl)CC(=O)N1 (stereo not drawn)	.	.	i	11µM*	i	.
Cc1ccc(C(=O)Oc2oc(-c3ccco3)nc2C=Nc2ccc(Cl)cc2)cc1	2%	2%	.	6.3µM*	i	-4%
O=C(O[C@H]1CC[C@@]23CCCN2C(=O)CCC[C@H]3C1)N1CCOCC1	.	.	i	.	.	.
COCCCNC(=O)C[C@H]1C[C@@]2(C(=O)OC)C(=C[C@H](C(C)C)O[C@@H]2C2CC2)N(CCC2=CCCCC2)C1=O	.	.	i	.	.	.
COC(=O)c1cc(NC(=O)NC2CCCCN(Cc3cccc(Cl)c3)C2=O)cc(C(=O)OC)c1 (stereo not drawn)	.	.	i	.	.	.
Cc1ccc(Sc2ccc(NC(=O)CCl)cc2)c(C)c1	16%	13%	i	11µM*	?	.
CCN(CC)C(=O)CSc1nc2ccc(NC(=O)CSc3nnc(N)s3)cc2s1	0%	4%	10µM*	-5%	i	4%
COc1ccc(CN(CC#Cc2ccc(C)cc2)C(N)=NC(=O)CCc2ccccc2)c(OC)c1	.	.	i	.	.	.
CCOCC(=O)Nc1c(C(=O)Nc2ccc3c(c2)OCCO3)oc2ccccc12	-19%	6%	i	-14%	i	-3%
Cc1ccnc2nc(C(=O)OCCOc3ccccc3)nn12	-14%	2%	i	-3%	i	-2%
COc1ccc(-c2csc(Nc3ncccc3C)n2)cc1OC	-30%	-3%	i	14µM*	i	1%
C=C(C)Cn1c(-c2ccccc2)nc2ccccc21	0%	0%	i	16%	i	0%
CCCOc1ccc(F)cc1-c1cc(C(=O)NCc2ccccc2OC)[nH]n1	19%	.	i	35µM*	i	.

Bioassay records deposited in PubChem by National Center for Advancing Translational Sciences (NCATS).
